Results filed as inconclusive are left out. Active and inactive are the calls of the source. Unless noted, calls follow the shape of the dose curve; as a rule, active = well fitted curve in the direction sought with a large enough effect; inconclusive = small, poorly fitted or top-dose-only effect, or another doubt; inactive = no such curve, though single readings can be large; an effect the other way counts as inactive or inconclusive.
What was measured:
[1] = Cell Viability - BJ (AID 421; calls by dose curve;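 also: potency is read from the fitted curve at half-maximal effect; cells exposed to compound for 40 hours at 37 °C before readout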); details: BJ fibroblast viability, qHTS
In short: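 Cytotoxicity as drop in intracellular ATP (CellTiter-Glo, 20 min RT) after 40 hr compound exposure of BJ fibroblasts at 37 °C. Titrations scaled between DMSO and 100 uM tamoxifen, Hill-fitted for AC50.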

[2] = Cell Viability - MRC5 (AID 434; calls by dose curve;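 also: potency is read from the fitted curve at half-maximal effect; cells exposed to compound for 40 hours at 37 °C; potency reflects cytotoxicity seen as loss of intracellular ATP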); details: MRC5 lung fibroblast viability, qHTS
In short: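 ATP luminescence read-out (CellTiter-Glo, 20 min RT) after 40 hr, 37 °C compound exposure of 1500 MRC5 cells/well. Data normalized to DMSO (basal) and 100 uM tamoxifen (100% inhibition); AC50 from standard Hill equation.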

[3] = Cell Viability - SK-N-SH (AID 435; calls by dose curve; also: potency is read from the fitted curve at half-maximal effect); details: SK-N-SH neuroblastoma cell viability qHTS
In short: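 qHTS cytotoxicity: CellTiter-Glo ATP luminescence after 40 h compound exposure of human neuroblastoma SK-N-SH cells at 37 °C. AC50 derived by Hill-equation fitting, with DMSO as basal and 100 uM tamoxifen as full inhibition.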

[4] = target: Mitogen-activated protein kinase 10 (Mus musculus) (UniProt Q61831); assay: JNK3 AlphaScreen Assay (AID 530; active = well fitted curve in either direction with a large enough effect, not every such curve was filed as active;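 also: kinase came from lysate of stimulated human HepG2 cells; signal reports phosphorylation of biotinylated GST-cJun 1-79 at Ser73 with 10 µM ATP; % is scaled to controls: 0 for no effect and ±100 for the full control effect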); details: JNK3 lysate, c-Jun phosphorylation; series mostly up to 57.1 µM
In short: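 Activity was read by AlphaScreen after JNK3-containing HepG2 lysate (cytokine pre-activated) phosphorylated biotinylated GST-cJun with 10 uM ATP at room temperature. Phospho-Ser73 cJun antibody with Protein-A acceptor beads provided detection.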

[5] = Cell Viability - Mesenchymal (AID 546); details: mesenchymal cells viability, qHTS; activity change, negative = cytotoxicity: at 91.7 µM (top of the series);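 also: cells exposed to compound for 40 hours before reading; 0% = DMSO only and -100% = 100 µM tamoxifen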
In short: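 Human renal mesenchymal cells (glomerulus-derived), 1000 cells/well, 5 hr 37 °C pre-incubation; compound 40 hr, 37 °C; CellTiter-Glo, 20 min RT; luminescence; AC50 via Hill equation.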

[6] = target: Cytochrome P450 3A4 (Homo sapiens) (UniProt P08684); assay: qHTS Assay for Inhibitors and Substrates of Cytochrome P450 3A4 (AID 884); details: recombinant CYP3A4, Luciferin-PPXE luminescence; series mostly up to 57.1 µM; also: % is scaled to controls: 0 for no effect and ±100 for the full control effect; nearly all actives have a fitted effect of over 50% in size
Chain of Cytochrome P450 3A4 (Homo sapiens) (P08684 whole entry, looked up): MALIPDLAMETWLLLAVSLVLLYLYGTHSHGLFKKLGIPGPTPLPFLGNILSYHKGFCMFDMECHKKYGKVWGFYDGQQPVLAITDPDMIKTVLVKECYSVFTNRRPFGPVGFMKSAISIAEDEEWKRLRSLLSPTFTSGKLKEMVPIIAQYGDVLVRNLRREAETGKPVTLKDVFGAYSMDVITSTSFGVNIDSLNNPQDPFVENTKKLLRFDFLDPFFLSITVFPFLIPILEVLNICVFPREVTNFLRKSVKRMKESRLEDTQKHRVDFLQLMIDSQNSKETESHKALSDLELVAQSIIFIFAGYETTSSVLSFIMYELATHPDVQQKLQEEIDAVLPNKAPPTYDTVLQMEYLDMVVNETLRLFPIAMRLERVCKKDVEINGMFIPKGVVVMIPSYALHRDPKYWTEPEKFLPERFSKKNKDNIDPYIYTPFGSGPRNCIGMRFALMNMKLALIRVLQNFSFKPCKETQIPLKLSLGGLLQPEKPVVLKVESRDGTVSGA
In short: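 Luminescent readout of luciferin produced by CYP3A4 (20 nM) dealkylation of Luciferin-PPXE, 25 uM (its KM). NADPH-driven reaction ran 60 min at RT after 10 min compound preincubation; data scaled to 57 uM ketoconazole as 100% inhibition.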

[7] = qHTS Assay for Identification of Small Molecule Inducers of Hypoxia Response (AID 2120; active = well fitted curve in the direction sought with a large enough effect in the signal ratio, with a control signal flat, not every such curve was filed as active; the % refers to the signal ratio; also: 0% is about no effect); details: hypoxia response reporter cells, beta-lactamase ratio readout; series mostly up to 104 µM
In short: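 Cell-based qHTS for reporter induction: hypoxia response element controlled beta-lactamase in ME-180 cells. Compounds incubated 17 h at 37 degrees C; activity from blue/green (460/530 nm) ratio, inducers ranked by AC50.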

[8] = target: Peroxisome proliferator-activated receptor gamma (Homo sapiens) (UniProt P37231); assay: qHTS assay for small molecule agonists of peroxisome proliferator-activated receptor gamma signaling (AID 588536; active = well fitted curve in the direction sought with a large enough effect in the signal ratio, with a control signal flat, not every such curve was filed as active; the % refers to the signal ratio;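 also: 0% = DMSO basal wells and 100% = rosiglitazone at 2 µM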); details: HEK293 PPARg-UAS-bla, beta-lactamase ratio, 16 h, percent of rosiglitazone response, DMSO as zero; series mostly up to 76.7 µM
Chain of Peroxisome proliferator-activated receptor gamma (Homo sapiens) (P37231 whole entry, looked up): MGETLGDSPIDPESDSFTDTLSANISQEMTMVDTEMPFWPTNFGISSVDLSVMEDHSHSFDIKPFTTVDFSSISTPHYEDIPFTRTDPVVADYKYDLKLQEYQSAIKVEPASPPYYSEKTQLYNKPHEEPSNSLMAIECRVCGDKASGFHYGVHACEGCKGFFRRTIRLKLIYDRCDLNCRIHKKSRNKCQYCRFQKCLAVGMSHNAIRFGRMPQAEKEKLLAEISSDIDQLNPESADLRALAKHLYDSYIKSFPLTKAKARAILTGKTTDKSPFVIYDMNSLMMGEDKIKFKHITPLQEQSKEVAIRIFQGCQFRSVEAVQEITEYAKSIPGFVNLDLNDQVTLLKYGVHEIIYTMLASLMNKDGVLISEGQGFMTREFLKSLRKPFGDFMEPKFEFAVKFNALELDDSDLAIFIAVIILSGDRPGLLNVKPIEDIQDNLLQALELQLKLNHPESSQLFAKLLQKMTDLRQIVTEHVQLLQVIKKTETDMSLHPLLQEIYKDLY
In short: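 This is an agonist-mode beta-lactamase reporter assay in HEK293 PPAR-gamma-UAS-bla cells with 1% charcoal/dextran FBS. Compound titrations ran 16 h at 37 C before CCF4 detection. EC50 and efficacy are Hill fits scaled to 2 uM rosiglitazone (100%) and DMSO basal.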

[9] = target: Thyroid hormone receptor beta (Homo sapiens) (UniProt P10828); assay: qHTS assay for small molecule agonists of thyroid hormone receptor beta signaling (AID 588545; calls by dose curve); details: TR-UAS-bla GripTite HEK 293, beta-lactamase ratio, agonist mode, 18 h, percent of T3 response, DMSO as zero; series mostly up to 76.7 µM
Chain of Thyroid hormone receptor beta (Homo sapiens) (P10828 whole entry, looked up): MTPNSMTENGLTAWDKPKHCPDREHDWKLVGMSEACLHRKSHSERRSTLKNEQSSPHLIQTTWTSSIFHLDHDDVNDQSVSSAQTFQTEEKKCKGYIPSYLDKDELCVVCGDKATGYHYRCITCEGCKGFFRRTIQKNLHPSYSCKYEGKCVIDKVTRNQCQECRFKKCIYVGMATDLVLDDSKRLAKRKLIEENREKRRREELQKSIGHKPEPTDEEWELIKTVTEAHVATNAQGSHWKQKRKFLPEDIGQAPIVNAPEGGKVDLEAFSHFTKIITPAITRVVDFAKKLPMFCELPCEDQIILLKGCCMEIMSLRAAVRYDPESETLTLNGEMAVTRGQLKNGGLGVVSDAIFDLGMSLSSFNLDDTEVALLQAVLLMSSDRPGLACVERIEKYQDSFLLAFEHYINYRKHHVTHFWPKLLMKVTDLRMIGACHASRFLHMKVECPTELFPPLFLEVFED
In short: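 Agonist activity was read as beta-lactamase CCF4 fluorescence (405 ex, 460/530 em), scaled between DMSO (0%) and 10 nM T3 (100%), then Hill-fitted for EC50 and efficacy. HEK 293 TR-UAS-bla cells in 2% charcoal/dextran FBS medium were exposed 18 h at 37 C.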

[10] = qHTS assay for small molecule antagonists of retinoid X receptor alpha signaling (AID 588546); details: HEK293T RXRa-UAS-bla, beta-lactamase ratio, antagonist mode; measured here: W530 green channel, cytotoxicity proxy;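 also: cells stimulated with 9-cis-retinoic acid as agonist; % is scaled to controls: 0 for no effect and ±100 for the full control effect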
In short: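 Beta-lactamase reporter inhibition, read as CCF4 fluorescence ratio (ex 405, em 460/530 nm) after 2 h at RT. HEK293T UAS-bla cells, 2500/well, were stimulated with 9-cis-RA at 500 or 100 nM final alongside test compound for 18 h at 37 C.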

[11] = qHTS assay for environmental chemicals that activate the Aryl hydrocarbon Receptor (AhR) signaling pathway (AID 651777); details: 1A2-DRE human hepatoma cells, luciferase, 24 h; activation: stronger effect = higher value; also: % of control where 0% means no effect; nearly all actives have a fitted effect of over 15% in size
In short: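 1A2-DRE human hepatoma reporter line; 1,200 cells/well; cmpd or DMSO 24 h, 37 C/5% CO2; One-Glo 30 min RT; luciferase lum.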

[12] = target: Peroxisome proliferator-activated receptor alpha (Homo sapiens) (UniProt Q07869); assay: qHTS assay for small molecule agonists of the peroxisome proliferator-activated receptor alpha (PPARalpha) signaling pathway (AID 651778); details: PathHunter PPARalpha complementation, chemiluminescence, 6 h; max response: stronger effect = higher value; also: % of control where 0% means no effect
Chain of Peroxisome proliferator-activated receptor alpha (Homo sapiens) (Q07869 whole entry, looked up, the tested form may be a part): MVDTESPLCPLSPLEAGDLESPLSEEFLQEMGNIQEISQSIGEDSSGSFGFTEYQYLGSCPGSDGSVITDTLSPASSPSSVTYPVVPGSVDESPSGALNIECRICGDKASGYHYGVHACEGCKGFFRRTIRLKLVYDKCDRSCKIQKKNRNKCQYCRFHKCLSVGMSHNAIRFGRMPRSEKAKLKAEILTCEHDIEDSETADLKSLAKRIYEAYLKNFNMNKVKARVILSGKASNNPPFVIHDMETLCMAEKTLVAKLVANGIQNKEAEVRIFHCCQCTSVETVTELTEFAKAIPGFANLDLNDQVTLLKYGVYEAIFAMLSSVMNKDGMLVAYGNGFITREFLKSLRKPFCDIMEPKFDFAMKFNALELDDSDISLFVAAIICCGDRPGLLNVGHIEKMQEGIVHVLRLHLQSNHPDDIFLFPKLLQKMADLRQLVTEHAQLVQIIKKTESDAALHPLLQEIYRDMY
In short: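 Enzyme-fragment complementation assay in which ligand-bound PPARalpha translocates and forms an active enzyme that generates chemiluminescence. Cells were plated overnight, exposed to compound for 6 hr at 37 C, and then given detection reagent for 60 min at room temperature.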

[13] = qHTS assay for small molecule agonists of the antioxidant response element (ARE) signaling pathway measured by Nrf2-dependant transcriptional activity (AID 720636; active = well fitted curve in the direction sought with a large enough effect in the repeat runs; an effect the other way counts as inactive or inconclusive;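 also: HepG2 cells with an ARE-driven luciferase reporter; % of control where 0% means no effect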); details: ARE-luc HepG2, Nrf2 luciferase reporter, 16 h; series mostly up to 92.4 µM
In short: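 Cells: ARE-luc HepG2 with Nrf2-responsive luciferase. Medium contained 1% dialyzed FBS. Compound exposure lasted 16 hr at 37 C and 5% CO2, followed by ONE-Glo luciferase detection.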

[14] = qHTS assay for cell viability of HEK293 cells (AID 743288); details: ATP luminescence (CellTiter-Glo), 18 h; max response: stronger effect = lower value; also: % is scaled to controls: 0 for no effect and ±100 for the full control effect; nearly all actives have a fitted effect of over 50% in size
In short: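 Readout is luciferase-coupled ATP content (CellTiter-Glo luminescence, 30 min room temperature) as a measure of metabolically competent cells. Parental HEK293 cells were plated 5 h or more before compound addition, then treated 18 h at 37 C.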

[15] = qHTS assay for cell viability of the p53RE-bla HCT-116 cell line (AID 743292); details: p53RE-bla HCT-116 viability, ATP luminescence, 16 h; series mostly up to 95 µM; also: % is scaled to controls: 0 for no effect and ±100 for the full control effect; nearly all actives have a fitted effect of over 55% in size
In short: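 HCT-116 p53RE-bla cells seeded 4,000/well; 5 h at 37 C; compound (DMSO) added; 16 h at 37 C; CellTiter-Glo added, 30 min RT; luminescence read.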

[16] = target: Glutathione peroxidase 1 (Homo sapiens) (UniProt P07203); assay: Primary qHTS Assay for Inhibitors of Recombinant Selenoprotein Glutathione Peroxidase 1 (GPX1) (AID 1845191); details: recombinant GPX1, GR-coupled NADPH fluorescence, 15 min; series mostly up to 48.8 µM; also: nearly all actives have a fitted effect of over 65% in size; also: potency is read from the fitted curve at half-maximal effect; as to activity, negative = inhibition: % is scaled to controls: 0 for no effect and ±100 for the full control effect
Chain of Glutathione peroxidase 1 (Homo sapiens) (P07203 whole entry, looked up): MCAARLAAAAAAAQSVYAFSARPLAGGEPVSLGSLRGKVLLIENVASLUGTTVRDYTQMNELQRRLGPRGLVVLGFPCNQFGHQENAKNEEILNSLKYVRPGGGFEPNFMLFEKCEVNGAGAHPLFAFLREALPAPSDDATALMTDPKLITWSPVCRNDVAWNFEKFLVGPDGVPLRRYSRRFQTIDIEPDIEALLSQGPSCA
In short: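 GR-coupled readout: NADPH consumption tracked by fluorescence, ex 340/em 450 nm, at t=0 and after 15 min at RT. Final mix 10 nM GPX1, 1 mM GSH, 0.5 mM CHP, 0.5 mM NADPH, 100 nM GR, 0.01% BSA, following 30 min enzyme–compound preincubation.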

[17] = target: Phospholipid hydroperoxide glutathione peroxidase GPX4 (Homo sapiens) (UniProt P36969); assay: Primary qHTS Assay for Inhibitors of Recombinant Selenoprotein Glutathione Peroxidase 4 (GPX4) (AID 1845192); details: recombinant GPX4, GR-coupled NADPH fluorescence, 15 min; series mostly up to 50 µM; also: nearly all actives have a fitted effect of over 65% in size
Chain of Phospholipid hydroperoxide glutathione peroxidase GPX4 (Homo sapiens) (P36969 whole entry, looked up): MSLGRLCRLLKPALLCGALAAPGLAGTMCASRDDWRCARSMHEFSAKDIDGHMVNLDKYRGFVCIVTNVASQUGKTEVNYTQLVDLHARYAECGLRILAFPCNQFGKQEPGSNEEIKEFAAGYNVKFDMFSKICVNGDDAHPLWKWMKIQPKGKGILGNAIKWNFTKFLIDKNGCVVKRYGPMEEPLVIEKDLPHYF
In short: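 Steps: GPX4 plus compound, 30 min RT; add GR/GSH/NADPH master mix; start with cumene hydroperoxide; read 340/450 nm fluorescence at 0 and 15 min. Finals were 200 nM GPX4, 1 mM GSH, 0.5 mM CHP, 0.5 mM NADPH, 100 nM GR.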

[18] = target: Luciferin 4-monooxygenase (Photinus pyralis) (UniProt P08659); assay: Biochemical firefly luciferase enzyme assay for NPC (AID 624030);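 also: purified P. pyralis luciferase at 10 nM with luciferin and ATP substrate; 0% = DMSO and -100% = full luciferase inhibition by PTC124 control; nearly all actives have a fitted effect of over 70% in size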; details: purified P. pyralis luciferase, luminescence, 5 min; series mostly up to 58.6 µM
Chain of Luciferin 4-monooxygenase (Photinus pyralis) (P08659 whole entry, looked up): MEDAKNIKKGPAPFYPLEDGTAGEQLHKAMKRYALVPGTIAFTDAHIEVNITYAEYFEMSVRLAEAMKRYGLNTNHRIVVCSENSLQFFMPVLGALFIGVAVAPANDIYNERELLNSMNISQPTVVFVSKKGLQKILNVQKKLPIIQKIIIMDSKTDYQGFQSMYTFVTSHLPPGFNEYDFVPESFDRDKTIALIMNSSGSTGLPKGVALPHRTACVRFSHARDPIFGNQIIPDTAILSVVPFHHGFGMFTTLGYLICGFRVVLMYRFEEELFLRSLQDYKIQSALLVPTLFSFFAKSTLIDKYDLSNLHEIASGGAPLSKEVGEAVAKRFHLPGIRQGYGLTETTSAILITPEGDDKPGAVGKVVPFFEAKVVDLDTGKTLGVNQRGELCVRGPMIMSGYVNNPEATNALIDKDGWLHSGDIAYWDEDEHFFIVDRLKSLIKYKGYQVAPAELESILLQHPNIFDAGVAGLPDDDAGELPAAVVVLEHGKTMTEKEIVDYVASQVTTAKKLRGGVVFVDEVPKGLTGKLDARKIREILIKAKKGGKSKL
In short: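 Purified P. pyralis luciferase at 10 nM in 50 mM Tris Acetate (final), luminescence read within 5 minutes of enzyme addition to compounds. Activity normalised to PTC124 versus DMSO; concentration-response curves classed by r2, magnitude and activity.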

[19] = qHTS profiling for inhibitors of Plasmodium falciparum proliferation (AID 504749); also: potency is read from the fitted curve at half-maximal effect;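 as to activity, negative = inhibition: 0% = DMSO vehicle and full inhibition = artemisinin control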; as to all read-outs here: nearly all actives have a fitted effect of over 60% in size; details: P. falciparum in erythrocytes, SYBR Green DNA, 72 h; for activity, negative = inhibition: at 28.7 µM (top of the series)
In short: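 Each compound contacts P. falciparum-infected red blood cells for 72 h at 37 C; lysis buffer (Tris, EDTA, saponin, Triton X, SYBR Green I) is added and fluorescence measured next morning; values normalized to controls.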

O=C1CCc2ccccc2O1
-3.35%: max response [10]
inactive: Potency [1] > 92 µM | Potency [2] > 92 µM | Potency [3] > 92 µM | Potency [4] | activity change, negative = cytotoxicity [5] 7.71% | Potency [6] | outcome [7] | outcome [8] | outcome [9] | activation [11] 0.95% | max response [12] 0.979% | Potency [13] | max response [14] -0.285% | Potency [15] | Potency [16]

CCCCCCCCCCCCC[N+](C)(C)Cc1ccccc1
inactive: Potency [6] | Potency [16] | Potency [17]

Cc1cc(CC(C)CC(C)(C)C)n(O)c(=O)c1 (centres undefined)
inactive: Potency [18] | Potency [16]
active: Potency ([19]; parasite line A) 1.78 µM | Potency ([19]; parasite line B) 1 µM

CC(C)CC(NC(=O)CNC(=O)C(Cc1ccc(O)cc1)NC(=O)C(CO)NC(=O)C(Cc1c[nH]c2ccccc12)NC(=O)C(Cc1cnc[nH]1)NC(=O)C1CCC(=O)N1)C(=O)NC(CCCN=C(N)N)C(=O)N1CCCC1C(=O)NCC(N)=O (centres undefined)
inactive: Potency [18] | Potency [16] | Potency [17]

COc1cc(/C=C/C(=O)N2CCC=CC2=O)cc(OC)c1OC
inactive: Potency [16]

CC1(C)S[C@@H]2[C@H](NC(=O)COc3ccccc3)C(=O)N2[C@H]1C(=O)O
-19.5%: max response [10]
inactive: outcome [8] | outcome [9] | Potency [18] | activation [11] -1.58% | max response [12] -2.73% | Potency [13] | max response [14] -6.9% | Potency [15] | Potency [16] | activity, negative = inhibition ([19]; parasite line A) 4.88% | activity, negative = inhibition ([19]; parasite line B) 4.38%

CO/N=C(/C(=O)N[C@@H]1C(=O)N2C(C(=O)OC(C)OC(C)=O)=C(COC(N)=O)CS[C@H]12)c1ccco1 (some centres undefined)
inactive: Potency [18]
active: Potency [16] 20.2 µM

N[C@@H](C(=O)N[C@@H]1C(=O)N2C(C(=O)O)=C(Cl)CC[C@H]12)c1ccccc1
inactive: Potency [16] | Potency [17]

Nc1cccc(-c2csc(NC(=O)CCCCCCC(=O)NO)n2)c1
inactive: Potency [16]
